Compound activity (PubChem)
Wee1 degr inh: blocks degradation of human Wee1 kinase; P30291; 220,000 tested, 1.2% active; HeLa Luc-Wee1K328M stability, luciferase luminescence; 100% = proteasome inhibitor MG132 effect; reporter increase, % at 5 µM;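 active means activation above the mean of all tested compounds plus 3 SD, set per screening run, cut at about 8.8% in these data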;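 further: cells exposed to compound for 20 h before luminescence read; 0% = DMSO alone and 100% = MG132 at 30 µM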
Target sequence (P30291 whole entry K328M): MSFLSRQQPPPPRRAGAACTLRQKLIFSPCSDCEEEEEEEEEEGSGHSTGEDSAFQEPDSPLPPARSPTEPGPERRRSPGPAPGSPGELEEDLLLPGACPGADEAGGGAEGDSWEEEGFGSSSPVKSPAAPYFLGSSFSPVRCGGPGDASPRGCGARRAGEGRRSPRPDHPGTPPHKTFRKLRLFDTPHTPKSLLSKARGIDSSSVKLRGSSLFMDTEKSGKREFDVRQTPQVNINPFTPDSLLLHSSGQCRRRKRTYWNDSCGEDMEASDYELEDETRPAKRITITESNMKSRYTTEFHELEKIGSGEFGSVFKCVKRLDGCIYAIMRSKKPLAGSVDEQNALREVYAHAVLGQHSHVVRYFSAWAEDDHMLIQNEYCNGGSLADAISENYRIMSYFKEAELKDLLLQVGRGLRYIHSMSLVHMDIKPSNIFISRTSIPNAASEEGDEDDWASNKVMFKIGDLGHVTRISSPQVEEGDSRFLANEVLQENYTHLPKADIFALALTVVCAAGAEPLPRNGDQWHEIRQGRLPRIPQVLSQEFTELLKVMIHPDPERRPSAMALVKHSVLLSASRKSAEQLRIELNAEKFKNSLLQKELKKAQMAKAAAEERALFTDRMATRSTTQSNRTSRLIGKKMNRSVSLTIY
KLF5 inhibitor: suppresses KLF5 promoter-driven expression; DLD-1 KLF5 promoter-luciferase reporter, luminescence; inhibition, % at 5 µM; 290,000 tested, 0.23% active;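 active means inhibition above a per-plate limit of that plate's mean compound inhibition plus 3 SD, cut at about 60% in these data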;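 further: 0% = DMSO wells and 100% = LY294002 at 200 µM; higher means less KLF5 promoter-driven luciferase light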
HIF act: HIF pathway transcriptional activation. U2OS HRE-luciferase reporter, luminescence; normalized: DMSO 0%, desferrioxamine 100%. 300,000 tested, 0.32% active. activation, % at 7.5 µM (by protocol);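 active means mean activation of at least 10% of the iron chelator positive control signal, with at least half of replicates also reaching 10%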
Platelet DG rel: platelet dense granule release activity | human platelet-rich plasma, SFLLRN dense granule ATP release, luminescence | inhibition, %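 (compounds screened at 7.5 µM in platelet-rich plasma)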 | 300,000 tested, 0.22% active | AID 1663;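 active means mean replicate score, as percent of positive control, at or above 50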
aSyn UTR inh: MLPCN primary screen, SNCA 5' untranslated region. alpha-synuclein 5'UTR reporter, inhibitor activity. inhibition, % (tested at 7.5 µM). 300,000 tested, 0.82% active. AID 1813; in the data active means inhibition above about 60%;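 further: H4 neuroglioblastoma cells stably carrying SNCA 5'UTR luciferase fusion; 0% = DMSO wells and 100% = positive control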
* = called active by the depositor; / = not tested or not shown. An excerpt weighted towards active compounds, which were near 2.1% of everything screened.

SMILES	Wee1 degr inh	KLF5 inhibitor	HIF act	Platelet DG rel	aSyn UTR inh
COc1cc(/C(C)=N/N2CCN(c3ccccc3OC)CC2)ccc1O	/	-38.7	2.5	/	-5.6
O=C(Nc1cccnc1)c1cc(-c2ccc(Cl)c(Cl)c2)on1	/	-9.8	1.7	55.0*	-7.5
CCCNC(=S)N1CCC(C(=O)c2ccc(F)cc2)CC1	/	-33.2	-1.4	12.4	5.3
CC1(C)CC(=O)c2cnc3c(C#N)cnn3c2C1	1.6	8.2	-0.1	0.3	17.6
Cc1c(CN(C)C(=O)/C=C/c2ccc([N+](=O)[O-])cc2)cnn1C	8.9*	-23.4	0.3	2.6	-12.3
COc1ccc(NC(=O)c2cnn(-c3ccccc3)c2C)cc1OC	/	-84.6	2.9	4.6	-152.8
CCN(CC)c1ccc(/C=N/NC(=O)c2cccc(S(=O)(=O)N3CCOCC3)c2)c(O)c1	-3.4	12.8	101.9*	-1.0	128.8*
Cc1cccc(C(=O)O/N=C/c2c(N3CCOCC3)n(C)c3ccccc23)c1	-2.8	-19.6	0.1	7.0	71.7*
O=C(Cc1ccc(-c2ccccc2)cc1)Nc1ncccc1O	/	-83.6	3.2	-2.0	-96.6
COc1ccc(OC)c(N/C(C)=C/C(=O)c2ccccc2)c1	-3.2	-32.4	3.7	-2.1	-112.7
Cc1ccc(CNC(=O)c2ccc3c(=O)c(O)c(-c4ccc(C)cc4)[nH]c3c2)cc1	/	/	2.0	7.8	93.7*
O=C(Nc1ccc(-c2nc3ccccc3s2)cc1)C1=COCCO1	-0.5	-99.4	-2.7	42.7	94.2*
O=C(CSc1nnc(Cn2cnc3ccccc32)o1)Nc1cccc2ccccc12	1.8	-51.6	-0.2	-8.2	-14.0
CCOc1c(Br)cc(CNc2ccc3c(c2)OCCO3)cc1OC	5.8	54.6	0.5	2.4	96.8*
Clc1ccc(/C=N/Nc2ncnc3ccccc23)cc1Cl	4.2	-35.4	2.3	-6.7	-317.7
CCC(=O)Nc1nc2ccccc2n1Cc1ccccc1	-0.8	0.1	0.0	-0.6	19.0
O=c1c2ccccc2nc2c3ccccc3c(NCCN3CCOCC3)nn12	1.4	1.0	25.7*	-3.5	-344.7
Cc1nc2ccccc2c2c1C(=O)N(c1cccc(C(=O)O)c1)C2=O	-3.0	-25.5	-0.3	-2.5	-13.6
CCCOc1cccc(C2C(C(=O)c3ccco3)=C(O)C(=O)N2CCCn2ccnc2)c1 (centres undefined)	/	3.0	39.0*	-7.7	-0.1
CCN(CCCNC(=O)Cn1ncc2c([nH]c3ccc(C)cc32)c1=O)Cc1ccccc1	/	-8.3	0.5	-0.5	25.2
O=c1[nH]c(C2CCN(S(=O)(=O)c3cccc([N+](=O)[O-])c3)CC2)nc2c1nnn2Cc1ccccc1	/	8.2	-0.3	0.0	8.1
CCN1CCN(C(=O)/C(C#N)=C/c2ccc(OC(F)F)cc2)CC1	-0.8	-12.6	0.2	9.8	-37.3
COc1cccc2sc(NN)nc12	-0.1	-17.9	-0.1	2.2	-46.1
O=C(CSc1nc2ccccc2s1)NC1CCS(=O)(=O)C1 (centres undefined)	10.9*	-12.2	/	-2.9	-33.4
CCCCn1c(N)c(N(CC(C)C)C(=O)c2ccc(N3C(=O)CCC3=O)cc2)c(=O)[nH]c1=O	/	/	0.6	-1.6	9.7
SMILES	Wee1 degr inh	KLF5 inhibitor	HIF act	Platelet DG rel	aSyn UTR inh
COc1ccc(-c2cn3cc(C)ccc3n2)cc1F	1.2	-3.7	-1.5	4.8	77.5*
CCCc1cc(NCCCO)n2c(nc3ccccc32)c1C#N	2.4	-6.0	-0.6	4.7	29.3
COc1cc2c(C(=O)OCCN(C)C)c(CSc3ccccc3)n(C)c2cc1Br	10.4*	-24.5	0.0	6.2	-50.6
CC(SCc1ccccc1)C(=O)Nc1ccccc1F (centres undefined)	/	-17.7	0.8	-4.8	-19.5
COc1ccc(/C=N/NC(=O)c2cnccn2)cc1O	0.1	-29.1	1.6	5.2	-62.9
Cc1c(C)n2c(SCC(=O)N3CCOCC3)nnc2[nH]c1=O	/	/	0.3	-6.3	-16.8
CCCCn1c(SCC(=O)N2c3ccccc3CCc3ccccc32)nc2c1c(=O)n(C)c(=O)n2C	1.2	-12.2	-0.4	3.5	73.7*
COc1ccc2c(c1OC)C(=O)N(c1cccc(/C=C/C(=O)O)c1)C2	/	-16.7	-13.6	-2.7	10.7
Cc1ccc(S(=O)(=O)c2nc(-c3ccccc3Br)oc2N(C)C)cc1	/	-1.1	0.9	4.8	13.9
O=C(OCCN1C(=O)c2cccc3c(N4CCOCC4)ccc(c23)C1=O)c1ccccc1Cl	-0.7	-6.1	3.1	7.1	-30.2
COC(=O)c1ccccc1-n1cccc1C(=O)NP(=O)(N1CCOCC1)N1CCOCC1	0.4	-19.2	-0.5	-2.4	9.0
O=C(NC1CCCc2ccccc21)c1n[nH]c(=O)c2ccccc12 (centres undefined)	2.8	1.8	-0.3	15.8	87.5*
CCCCCCCC(=O)N/N=C/c1ccc([N+](=O)[O-])o1	0.3	-11.7	-0.3	3.2	-17.9
Cc1ccc(C)c(-c2nc3cc(N)ccc3o2)c1	0.1	-63.0	-1.1	0.8	62.9*
COc1ccccc1C(=O)NNC(=S)NC(=O)c1cc(OC)c(OC)c(OC)c1	0.3	-33.1	2.2	-2.1	72.5*
COc1ccc(OC)c(NC(=O)CS(=O)(=O)Cc2nc(-c3ccccc3C)oc2C)c1	0.5	-29.9	0.1	50.8*	13.9
CCN(CC)c1nc(Nc2ccc(Cl)cc2)nc(OCC#N)n1	-2.8	3.7	-0.8	-3.0	70.0*
COc1cc(C(=O)NC(=S)NNC(=O)c2cnccn2)cc(OC)c1OC	0.0	18.0	-0.5	-6.0	78.9*
COc1ccc(NC(=O)CN(C)C(=O)CCCNC(=O)c2ccc(Cl)cc2)cc1	/	/	1.4	5.1	-21.2
CN(C)CCOC(=O)C1(c2ccccc2)CCCC1	-1.1	-44.1	0.0	66.3*	5.7
Cc1ccc(C)c(OCC(=O)N/N=C/c2ccsc2)c1	-2.4	-14.8	-53.3	-6.2	-5.0
COc1cccc(CNC(=O)CCCn2c(=S)[nH]c3cc4c(cc3c2=O)OCO4)c1	/	13.3	28.8*	-4.1	-0.6
Nc1nc(Nc2ccccc2)nc(NCc2ccccc2)c1[N+](=O)[O-]	-2.5	9.1	-0.6	-4.8	84.2*
Cc1ccc2ccc3ccc(C)nc3c2n1	/	51.0	0.9	-0.7	72.0*
COc1ccc(NC(=O)C2CCCO2)cc1 (centres undefined)	2.5	-27.7	1.0	-1.3	-6.7
Cc1cc(OCC(=O)NCCCN2CCCC2=O)c2c(C)c(C)c(=O)oc2c1	/	-19.9	-0.3	2.0	-9.2
CCN(CC(=O)Nc1ccc(C(=O)Nc2ccc(OC)cc2)cc1)Cc1nc2ccccc2c(=O)[nH]1	-2.5	-9.5	-0.5	9.3	27.9
